Compound activity (PubChem BioAssay)
MPTP inh: mitochondrial permeability transition pore inhibitors, primary screen, biochemical, isolated mouse mitochondria, absorbance. actives 1.4% (n = 360,000). inhibition, % at 10 µM. Ca2+ swelling absorbance, 30 min;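 active means inhibition of 50% or more, scaled per plate between neutral and stimulator controls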
tim23-1 inh: growth inhibitors of tim23-1 mutant yeast, primary screen, luminescence, uHTS | S. cerevisiae tim23-1 growth, BacTiter-Glo luminescence, 24 h | inhibition, % at 20 µM | actives 1.3% (n = 330,000) | AID 463212, 2010;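 active means growth inhibition of the mutant yeast at or above 50%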;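 further: temperature-sensitive mutant grown at 25 °C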
Mdm2 MdmX PPI: inhibitors of human Mdm2-MdmX association, primary screen, cell-based, luminescence, split luciferase, SaOS-2, uHTS. Protein Mdm4 (Homo sapiens) + E3 ubiquitin-protein ligase Mdm2 (Homo sapiens), …. inhibition, % at 8 µM. actives 3% (n = 330,000). SaOS-2 split-luciferase Mdm2/MdmX complementation. AID 485346, 2010;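 active means inhibition of at least 50% at 8 µM in the primary screen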
Target sequence (O15151 whole entry, looked up): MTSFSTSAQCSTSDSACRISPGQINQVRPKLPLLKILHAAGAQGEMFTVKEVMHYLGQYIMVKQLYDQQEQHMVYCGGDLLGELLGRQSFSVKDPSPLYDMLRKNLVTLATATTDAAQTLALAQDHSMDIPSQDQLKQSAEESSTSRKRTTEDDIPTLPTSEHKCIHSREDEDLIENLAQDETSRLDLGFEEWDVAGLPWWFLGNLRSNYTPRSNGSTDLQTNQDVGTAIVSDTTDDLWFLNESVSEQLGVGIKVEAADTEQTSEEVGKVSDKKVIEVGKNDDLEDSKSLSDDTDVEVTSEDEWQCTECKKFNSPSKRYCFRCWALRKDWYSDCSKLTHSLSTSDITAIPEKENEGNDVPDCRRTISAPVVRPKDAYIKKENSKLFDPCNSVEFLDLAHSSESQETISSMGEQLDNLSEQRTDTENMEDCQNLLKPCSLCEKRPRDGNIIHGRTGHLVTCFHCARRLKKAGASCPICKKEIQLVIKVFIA
Target sequence (Q00987 whole entry, looked up): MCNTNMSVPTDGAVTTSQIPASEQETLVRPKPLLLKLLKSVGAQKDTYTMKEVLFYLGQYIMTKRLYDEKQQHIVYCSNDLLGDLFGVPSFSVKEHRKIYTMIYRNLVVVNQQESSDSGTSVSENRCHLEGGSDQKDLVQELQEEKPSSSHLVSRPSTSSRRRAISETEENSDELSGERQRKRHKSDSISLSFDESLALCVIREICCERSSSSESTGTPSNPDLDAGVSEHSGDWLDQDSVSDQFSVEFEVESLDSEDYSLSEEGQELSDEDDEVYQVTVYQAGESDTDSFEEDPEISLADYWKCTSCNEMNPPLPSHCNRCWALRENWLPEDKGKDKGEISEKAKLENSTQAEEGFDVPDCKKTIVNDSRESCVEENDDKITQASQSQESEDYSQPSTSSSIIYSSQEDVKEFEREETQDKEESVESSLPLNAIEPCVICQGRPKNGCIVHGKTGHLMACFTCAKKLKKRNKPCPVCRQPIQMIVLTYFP
TIM10 inh: growth inhibitors of isogenic TIM10 control yeast, primary screen, counter-screen for tim10-1 yeast inhibitor project, luminescence, uHTS | actives 1.4% (n = 330,000) | S. cerevisiae TIM10 strain growth, BacTiter-Glo luminescence, 24 h | inhibition, % at 10 µM | AID 463195, 2010;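 active means inhibition of 40% or more at the single tested concentration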;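 further: wild-type TIM10 isogenic control strain grown at permissive 25 °C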
tim10-1 inh: growth inhibitors of tim10-1 mutant yeast, primary screen, luminescence, uHTS. actives 2.2% (n = 330,000). inhibition, % at 20 µM. S. cerevisiae tim10-1 ts strain growth, BacTiter-Glo, 24 h;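 active means inhibition of at least 40%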;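 further: mutant grown at 25 °C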
Mdm2-MdmX conf: Mdm2-MdmX complex disruptors, retested hits, confirmation, luminescence, single concentration. Mdm2-MdmX binding, luminescent assay. AID 489028, 2010. inhibition, % at 8 µM. shares compounds with Mdm2 MdmX PPI. actives 55% (n = 10,000); in the data active means inhibition above about 40%
Full FLuc ctr: full-length luciferase signal inhibition, confirmation, counter-screen for Mdm2/MdmX interaction inhibitor project, cell-based, single concentration, SaOS-2. inhibition, % at 8 µM. shares compounds with Mdm2 MdmX PPI. actives 77% (n = 6,200). SaOS-2 full-length luciferase counterscreen, luminescence;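 active means mean inhibition at 8 µM reaching about 37%, which flags the compound as non-specific, limit read from the data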;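 further: p53-null SaOS-2 cells with luciferase driven by a doxycycline-inducible promoter; compound on cells about two nights before reading with doxycycline added after day one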
A number is an active result; - = inactive; . = no result given. Compounds with a hit are over-represented: about 6.3% of the library has one in this group of screens.

SMILES	MPTP inh	tim23-1 inh	Mdm2 MdmX PPI	TIM10 inh	tim10-1 inh	Mdm2-MdmX conf	Full FLuc ctr
Cc1nn(-c2ccccc2)c(C)c1/C=N/NC(=O)c1cc(-c2cccs2)[nH]n1	-	-	70	-	-	56	78
CC(C)(C)n1nnnc1C(c1ccccc1)N1CCN(C(=O)C2CCCO2)CC1 (configuration not stated)	-	.	.	.	.	.	.
CCC1(CC)SCCNC1=O	-	.	.	.	.	.	.
O=c1cc(Nc2ccc3c(c2)OCCO3)[nH]c(=O)n1-c1ccc(Br)cc1	-	-	55	-	-	-	.
Cc1nc(NC(=O)c2ccc(-c3cc4ccccc4oc3=O)cc2)ccc1Br	-	-	76	-	-	-	77
Nc1nonc1-n1nnc(C(=O)N/N=C/c2ccco2)c1CSc1ccc(Cl)cc1	-	.	.	.	.	.	.
Cc1sc(NC(=O)CSc2nnc(COc3ccc(Cl)cc3)n2C)c(C#N)c1C	-	-	52	-	-	-	.
CC(=O)Nc1ccc(S(=O)(=O)N(C)c2ccc(OCC(=O)Nc3ccccc3C(C)=O)cc2)cc1	-	-	-	-	-	.	.
CCOc1ccc(N2C(=O)CC(/C=C3/N(C)c4ccccc4C3(C)C)C2=O)cc1 (configuration not stated)	-	-	-	-	-	.	.
CCOC(=O)C1=CCN(S(=O)(=O)c2ccc(F)cc2)C1c1cccc(F)c1 (configuration not stated)	-	.	.	.	.	.	.
Cc1c(NC(=O)c2cc(-c3cccs3)nc3ccccc23)c(=O)n(-c2ccccc2)n1C	-	-	57	-	-	-	.
Oc1ccc(C=NNC(=S)Nc2ccccc2)nc1	-	.	.	.	.	.	.
O=c1c2c3nc4ccccc4nc3n(/N=C/c3ccccn3)c2ncn1-c1ccccc1	-	-	74	-	-	49	55
Cc1cc(=O)oc2cc(NC(=O)c3cccc(Br)c3)ccc12	-	-	65.7	-	-	-	.
Cc1ccc2c(c1)-c1c(ssc1=S)C(C)(C)N2C(=O)c1ccco1	-	-	57	-	-	-	.
O=C(Nc1ccc(Oc2ncnc3cc(Cl)ccc23)nc1)c1cccs1	-	-	78	-	-	73	102
CSc1ccc(CN(C)C(=O)COc2ccc(C(=O)c3ccccc3)cc2)cc1	-	-	65	-	-	59	96
O=C(Nc1ccc(Cl)c(C(F)(F)F)c1)[C@@H]1CC=C[C@@H]2CCN(Cc3ccc(Cl)c(Cl)c3)C(=O)[C@@H]21	-	-	63	-	-	-	.
COc1cc(Nc2ccn3nc(-c4ccccc4Cl)cc3n2)cc(OC)c1OC	-	.	.	.	.	.	.
Cc1ccc(C)c(N2CCN(C(=O)C(Cc3ccccc3)n3cccc3)CC2)c1 (configuration not stated)	-	-	50	-	-	-	.
O=C1Cc2ccccc2C(=O)N1	-	.	.	.	.	.	.
O=c1/c(=C\c2ccc(O)cc2)sc2n1C(c1ccccc1)C(c1ccccc1)=NN=2 (configuration not stated)	-	-	79	-	-	43	51
CCc1nnc(NC(=O)CSc2nc(-c3ccccc3)cc(-c3ccc(OC)cc3)c2C#N)s1	-	-	88	-	-	-	.
C[C@H](NC(=O)c1ncn2c1c(=O)[nH]c1ccc(Br)cc12)c1ccccc1	-	.	.	.	.	.	.
CC1(C)Cc2ccccc2C(Nn2cnnc2)=N1	-	-	-	-	-	.	.
SMILES	MPTP inh	tim23-1 inh	Mdm2 MdmX PPI	TIM10 inh	tim10-1 inh	Mdm2-MdmX conf	Full FLuc ctr
COCCOc1ccc(C(F)(F)F)cc1NC(=O)c1ccc(F)cc1	-	-	-	-	-	.	.
CCCCCCn1cc(CN2CC(N3CCN(C4CCN(C)CC4)CC3)CS2(=O)=O)nn1 (configuration not stated)	-	.	.	.	.	.	.
C=CCNC(=O)c1ccc(CN(c2ccc(OCC)cc2)S(=O)(=O)c2ccc(C)cc2)cc1	-	-	-	-	-	-	50
O=C1NC[C@H](CCCCN2CCN(CCc3ccc(O)cc3)C(=O)C2=O)N(CCc2ccc(O)cc2)C1=O	-	.	.	.	.	.	.
CN(C)CCCN(C(=O)c1ccc(S(=O)(=O)N(C)Cc2ccccc2)cc1)c1nc2cc3c(cc2s1)OCO3	-	-	57.0	-	-	-	.
Cc1cccc(N(C)S(=O)(=O)c2ccc(-c3cc(C)no3)s2)c1	-	-	65	-	-	51	89
C[C@]12c3[nH]c4ccc(Cl)cc4c3CCN1C(=O)[C@@H](CC(=O)NCC13CC4CC(CC(C4)C1)C3)C[C@@H]2C(=O)N1CCCCC1	-	-	73.7	-	-	-	.
CC(C)N(C)c1ncnc2c1ncn2[C@H]1CN(Cc2ccc(-c3ccccc3)cc2)C[C@@H](CO)O1	-	.	.	.	.	.	.
O=Cc1cn(CC(=O)N2CCCCC2)c2ccccc12	-	-	-	-	-	.	.
CCCC(O)(CCC)C(=O)NN(C(=O)CCl)c1ccccc1	-	-	58	-	-	-	.
Cc1nn(-c2ccccc2)c2nc(N)c(C#N)c(-c3ccc(O)c(O)c3)c12	-	-	55	-	-	-	.
COC(=O)c1ccc(-n2c(C)cc(C(=O)COC(=O)C3=COCCO3)c2C)cc1	-	-	-	-	-	.	.
COc1cc(C)c(C(=O)CC(=O)c2c(C)cc(OC)cc2C)c(C)c1	-	-	51	-	-	-	.
Clc1cc(Cl)cc(Nc2ccccc2CN(C/C=C/c2ccc3c(c2)OCO3)Cc2ccccc2)c1	-	.	.	.	.	.	.
CCCSC1=C(C#N)C(c2ccccc2OCC)CC(=O)N1 (configuration not stated)	-	-	-	-	-	.	.
